Assay results from PubChem BioAssay AID584 (National Center for Advancing Translational Sciences (NCATS), 2007).
The whole screen tested about 71,000 compounds, of which about 65 (0.09%) were called active. Where a call stands in place of a potency, no number is given. The call rests on the fitted dose curve; in most records, active means well fitted curve in the direction sought with a large enough effect; inconclusive means small, poorly fitted or top-dose-only effect; inactive means flat fitted curve, though single readings scatter. This excerpt belongs to a sample that is enriched for actives.

biological target: Beta-lactamase (Escherichia coli (strain K12)) (UniProt P00811); experiment: Promiscuous and Specific Inhibitors of AmpC Beta-Lactamase (assay with detergent); settings: purified AmpC, nitrocefin hydrolysis with detergent; series mostly up to 28.7 µM
Sequence (P00811 whole entry, looked up): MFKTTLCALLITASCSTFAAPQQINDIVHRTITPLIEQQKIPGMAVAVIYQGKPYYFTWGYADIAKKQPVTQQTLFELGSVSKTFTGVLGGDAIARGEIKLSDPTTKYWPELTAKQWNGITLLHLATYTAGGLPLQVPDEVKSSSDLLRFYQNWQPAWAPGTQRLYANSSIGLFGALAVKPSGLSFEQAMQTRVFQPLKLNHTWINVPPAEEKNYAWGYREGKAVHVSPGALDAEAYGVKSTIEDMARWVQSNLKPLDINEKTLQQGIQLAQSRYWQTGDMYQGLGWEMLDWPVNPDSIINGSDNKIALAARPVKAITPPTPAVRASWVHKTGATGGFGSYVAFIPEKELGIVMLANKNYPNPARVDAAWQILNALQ
Protocol: NIH Molecular Libraries Screening Centers Network [MLSCN]
NIH Chemical Genomics Center [NCGC]
PI Name: Shoichet, Brian K.
This aggregation profiling approach exploits the sensitivity of aggregate formation to detergent. Inhibition of b-lactamase is measured in the presence and absence of 0.01% Triton X-100. This particular assay had the prescence of 0.01% Triton X-100. See Pubchem assay "Promiscuous and Specific Inhibitors of AmpC Beta-Lactamase (assay without detergent)" for related screen. Compounds that inhibit only in the absence of detergent are considered likely promiscuous aggregators.
A screen of 1,030 compounds was performed in Brian Shoichet's lab in 96-well format. AmpC activity was measured by following the absorbance at 480 nm. Nitrocefin is a chromogenic substrate: while nitrocefin is yellow (lmax 390 nm), the product of its hydrolysis is red (lmax 486 nm, 17,000 M-1). AmpC beta lactamase was provided by Brian Shoichet and Brian Feng, UCSF.
NCGC Assay Protocol Summary:
20 mM phosphate buffer, pH 7.0
Triton X-100: No Detergent screen: 0.0001%, Detergent screen: 0.01%.
Buffer in columns 3 and 4 as negative control (no enzyme).
5.3 nM AmpC in columns 1, 2, 5-48. Titration of UCSF compound 9 control (from 10 mM, then 1:2) pin-transferred to column 2. Column 1 is neutral (100% activity).
Six uL of reagents were dispensed to 1536-well Greiner black clear bottom plates. Compounds and controls (23 nL) were transferred via Kalypsys PinTool. The plates were incubated for 15 min at room temperature, and then 2 uL of 800 uM solution of nitrocefin was added to start the reaction. The plates were immediately transferred to and read every 20 seconds for 4 min on ViewLux (Perkin-Elmer) High-throughput CCD imager using 480 nm absorbance protocol. During dispense, reagent bottles were kept submerged into 4 deg C water bath.
Keywords: NIH Roadmap, MLSCN, MLI, MLSMR, qHTS, NCGC, AmpC Beta-Lactamase, Aggregation
Potency means the concentration at half of the fitted maximal effect.

| SMILES | Potency | activity change, negative = inhibition |
| --- | --- | --- |
| CCCCOc1ccc(Cl)cc1CSc1nncn1N | – | inactive |
| COc1ccc(S(=O)(=O)N2CCC(C(=O)N3CCc4ccccc4C3)CC2)cc1OC | – | inactive |
| CCOc1ccc2nc(NCCNS(=O)(=O)c3ccccc3)c(C#N)cc2c1 | – | inactive |
| Cc1ccc(-n2nc(-c3ccco3)cc2C(=O)NCc2cccnc2)cc1 | – | inactive |
| NCC[Se][Se]CCN | – | -3% [at 5.75 µM] (inactive) |
| CCOC(=O)CSc1nnc(CNc2nc(-c3ccccc3)cs2)n1C | – | inactive |
| O/N=C1\CC2(Cc3nonc31)OCCO2 | – | inactive |
| CC(C)CC(=O)N=C1SC2CS(=O)(=O)CC2N1CCc1ccccc1 (stereo not given) | – | inactive |
| C=CCNC(=O)c1ccc(C)c(Br)c1 | – | inactive |
| CCn1c(CSc2ncccn2)nnc1SCC(=O)N1c2ccccc2CC1C (stereo not given) | – | inactive |
| CCOC(=O)c1nnn(-c2nc(OC)nc(N(C)C)n2)c1-c1ccccc1 | – | inactive |
| COCC(C)NC(=O)c1ccc(Cl)c(Cl)c1 (stereo not given) | – | inactive |
| CCOC(=O)c1sc(=S)n2c1[nH]c(=O)c1ccc(C(=O)OC)cc12 | – | inactive |
| O=C(CCCCn1c(=O)[nH]c2ccccc2c1=O)NCc1ccc2c(c1)OCO2 | – | inactive |
| CCn1c(=O)cc(SCC(=O)NCc2ccc3c(c2)OCO3)c2ccccc21 | – | inactive |
| COc1cc(Br)cc(/C=N/c2ncn[nH]2)c1O | – | inactive |
| O=C1c2oc3ccccc3c(=O)c2C(c2cccc(O)c2)N1c1ccccn1 (stereo not given) | – | inactive |
| Cc1cccc(N2CCN(C(c3ccccc3)c3nnnn3CC3CCCO3)CC2)c1C (stereo not given) | – | inactive |
| COc1ccc(CCNc2ncnc3nc[nH]c23)cc1OC | – | inactive |
| NC(=NC(=O)c1ccccc1)C1=C(O)CCC1=O | – | inactive |
| O=C(O)CSCNC(=O)CC12CC3CC(CC(C3)C1)C2 | – | inactive |
| O=C(CSc1nnc(-c2ccco2)o1)NCC(=O)c1ccccc1 | – | inactive |
| c1csc(CN2CCN(Cc3cccs3)C2c2cccs2)c1 | – | inactive |
| NC(=S)c1ccc(C(N)=S)o1 | – | inactive |
| O=C1c2oc3ccc(Br)cc3c(=O)c2C(c2cccc(F)c2)N1CCO (stereo not given) | – | inactive |
| Clc1ccc(Nc2nc(-c3cccs3)cs2)nc1 | – | inactive |
| O=C(O)C(=O)Cc1ccc2c(c1)OCO2 | – | -2% [at 5.75 µM] (inactive) |

| SMILES | Potency | activity change, negative = inhibition |
| --- | --- | --- |
| CCON=C1C(C)(C)C(C)(C)C(C)(C)C1(C)C | – | -1.9% [at 5.75 µM] (inactive) |
| C#CCN1C(=O)C(O)(CC(=O)c2cc(OC)ccc2OC)c2ccccc21 (stereo not given) | – | inactive |
| C[C@@H](C(=O)Nc1ccc2ccccc2c1)[C@@H]1C[C@@]1(C)[C@@H](NC(=O)c1cccnc1)c1ccccc1 | – | inactive |
| COc1ccc(C)cc1NC(=O)CSc1nc(SC)ns1 | – | inactive |
| COc1ccccc1OCCOc1ccc(/C=N/n2cnnc2)cc1 | – | inactive |
| CCOC(=O)c1ccc(N2C(=O)CC(N3CC(C)OC(C)C3)C2=O)cc1 (stereo not given) | – | inactive |
| CC(C)(O)[C@H]1[C@H]2OC(=O)[C@@H]1[C@]1(O)C[C@H]3O[C@]34C(=O)O[C@H]2[C@]14C | – | inactive |
| O=C(Nc1ccccc1)N(Cc1cccnc1)Cc1ccco1 | – | inactive |
| COc1ccc2occ(C(=O)c3ccc(N=C(C)N(C)C)cc3)c2c1 | – | inactive |
| CCc1nnc(NC(=O)c2ccc(S(=O)(=O)NC3CCCCC3)cc2)s1 | – | inactive |
| CCOc1cc2[nH]c(=S)n(CCCN3CCCC3=O)c(=O)c2cc1OCC | – | inactive |
| COC(=O)CNS(=O)(=O)c1ccc(Cc2ccc(S(=O)(=O)NCC(=O)OC)cc2)cc1 | – | inactive |
| CC(=O)Oc1ccc(C(=O)Nc2nccs2)cc1 | – | inactive |
| CS(=O)(=O)NCc1ccc(C(=O)NCc2ccccc2)cc1 | – | inactive |
| CCOC(=O)c1cc(-c2nnc(-c3cc(OC)c(OC)c(OC)c3)o2)c(C)nc1C | – | inactive |
| COC(=O)[C@@]1(Cc2ccccc2)[C@H]2c3cc(C(=O)N4CCCC4)n(Cc4ccc(C)o4)c3C[C@H]2CN1C(=O)c1ccccc1 | – | inactive |
| CC(=O)N1CCc2cc(S(=O)(=O)Nc3ccccc3N3CCN(C)CC3)ccc21 | – | inactive |
| COc1ccccc1CNc1ncnc2ccc(-c3c(C)noc3C)cc12 | – | inactive |
| O=C(NCC1CCCO1)C(C(=O)c1ccccc1)n1cc(Cl)ccc1=O (stereo not given) | – | inactive |
| COc1cc(C2C(C(=O)Nc3ccc(F)cc3)=C(C)Nc3nc(CCCO)nn32)cc(OC)c1OC (stereo not given) | – | inactive |
| COC(=O)c1ccc(NC(=O)CSc2nnc(-c3ccncc3)n2C)cc1 | – | inactive |
| CCOc1c(N2CCCCC2)c(=O)c1=O | – | inactive |
| COC(=O)Cn1c(=NC(=O)CSCC(=O)Nc2cc(C)on2)sc2ccccc21 | – | inactive |
| CCCCCCn1c(CN2CCCC(C)C2)nc2c1c(=O)n(C)c(=O)n2C (stereo not given) | – | inactive |
| CC(C)(C)n1nnnc1C(c1ccc2ncccc2c1)N1CCSCC1 (stereo not given) | – | inactive |
| COc1ccc2[nH]c(=O)c(CN(Cc3nnnn3CCc3ccccc3)CC3CCCO3)cc2c1 (stereo not given) | – | inactive |
| CCNC(=O)N1CCNC(=O)C1CC(=O)Nc1ccc(C(=O)OCC)cc1 (stereo not given) | – | inactive |

| SMILES | Potency | activity change, negative = inhibition |
| --- | --- | --- |
| COc1cc(C2C(C#N)=C(C)NC3=C2C(=O)CC(C)(C)C3)ccc1O (stereo not given) | – | inactive |
| CC(=NCc1ccco1)C1=C(O)c2ccccc2C1=O | – | inactive |
| COc1cccc(-n2c(Cc3cc(=O)[nH]c(=O)[nH]3)nnc2SCC(=O)Nc2ccccc2)c1 | – | inactive |
| Cc1ccc(F)cc1NC(=O)c1ccc2c(c1)OCO2 | – | inactive |
| CCCNC(=O)C1CC(=O)N(c2ccc(OCC(=O)Nc3cccc(C)c3C)cc2)C1 (stereo not given) | – | inactive |
| COCCCNC(=O)c1ccc(CNS(=O)(=O)c2ccc(NC(C)=O)cc2)cc1 | – | inactive |
| COc1cccc2sc(Nc3nc(C)c(C(C)=O)s3)nc12 | – | inactive |
| O=S(=O)(Nc1ccc2nc(-c3ccco3)[nH]c2c1)c1ccccc1 | – | inactive |
| CC(C)c1cc(C(=O)O)on1 | – | inactive |
| O=C(CN(CC1CCCO1)C(=O)CNS(=O)(=O)c1ccccc1)NCc1ccccc1 (stereo not given) | – | inactive |
| O=C1N(Cc2ccc3c(c2)OCO3)c2ccccc2C1(O)c1c[nH]c2ccccc12 (stereo not given) | – | inactive |
| CC(C)c1ccc(NS(=O)(=O)c2cn(C)c(=O)n(C)c2=O)cc1 | – | inactive |
| O=C(NC12CC3CC(CC(C3)C1)C2)N1CCCC(CO)C1 (stereo not given) | – | inactive |
| O=C(CS(=O)(=O)c1cn(Cc2cccc(F)c2)c2ccccc12)N1CCCCC1 | – | inactive |
| Cc1cc(Br)ccc1NC(=O)C1CCCO1 (stereo not given) | – | inactive |
| Cc1ccc(N2C(=O)c3oc4ccccc4c(=O)c3C2c2cccnc2)nc1 (stereo not given) | – | inactive |
| Cc1ccc(Cn2nnc3c(=O)n(CC(=O)N4CCCCC4)cnc32)cc1 | – | inactive |
| COc1ccc(OC)c(C2N(c3ccccn3)C(=O)C3CCCN32)c1 (stereo not given) | – | inactive |
| Cc1ccccc1C(=O)NCCN=C1NS(=O)(=O)c2ccccc21 | – | inactive |
| O=C(CCn1c(=O)oc2ccccc21)Nc1ccon1 | – | inactive |
| Cc1ccc(S(=O)(=O)N2CCOCC2)cc1C(=O)NCc1ccc(F)cc1 | – | inactive |
| O=C(NCc1ccco1)c1ccc(CS(=O)(=O)Cc2ccc(F)cc2)o1 | – | inactive |
| COc1ccc(-c2nc3cnc(N(C)C)nc3n(Cc3cccs3)c2=O)cc1 | – | inactive |
| CC(=O)/C(C)=N\O | – | inactive |
| Cc1ccc(C2(c3ccc(C)cc3)NC(=O)N(Cc3c(C)noc3C)C2=O)cc1 | – | inactive |
| C=C(C)COc1ccc(-c2n[nH]c(C)c2-c2ccccc2OC)c(O)c1 | – | inactive |
| O=C(Oc1cccnc1)c1cc2ccccc2oc1=O | 10 µM (active) | – |

| SMILES | Potency | activity change, negative = inhibition |
| --- | --- | --- |
| COc1ccccc1-n1nnnc1S(=O)(=O)Cc1ccc(Cl)cc1 | – | inactive |
| COc1ccccc1-c1nc(C(F)(F)F)c(OC)o1 | – | inactive |
| O=S(=O)(c1ccc(OCC(O)CN2CCN(c3ccccc3Cl)CC2)cc1)N1CCOCC1 (stereo not given) | – | inactive |
| CCC(C)(C)n1nnnc1C(c1cccs1)N1CCN(c2nc3ccccc3s2)CC1 (stereo not given) | – | inactive |
| CCCN(CCC)CCNC(=O)c1cc2c(C)nc3ccccc3c2o1 | – | inactive |
| CCN(CC(=O)NC(C)C)C(=O)CCNC(=O)c1ccc(Cl)cc1 | – | inactive |
| O=C(c1ccccc1-c1ccccc1)N1CCOCC1 | – | inactive |
| Clc1ccc(CSc2nnc([C@@H]3CCCN3)o2)cc1 | – | inactive |
| O=C(C(NS(=O)(=O)c1cccc2nsnc12)c1ccccc1)N1CCN(c2ccccn2)CC1 (stereo not given) | – | inactive |
| Cc1ccc2cc3cc(C(=O)N4CCCCCC4)oc3nc2c1 | – | inactive |
| COC(=O)[C@@]1(Cc2ccc(OC)cc2)[C@H]2c3cc(C(=O)N4CCCC4)n(Cc4ccc(C(F)(F)F)nc4)c3C[C@H]2CN1C(=O)c1ccccc1 | – | inactive |
| Cn1c(=O)c(-c2ccccc2)nc2cnc(N3CCNCC3)nc21 | – | inactive |
| CCC(=O)Nc1ccccc1N1CCN(S(C)(=O)=O)CC1 | – | inactive |
| NCCNCC1CCNCC1 | – | -0.8% [at 5.75 µM] (inactive) |
| CCC(=O)Nc1ccc2c(c1)nc(CCN1CCN(C)CC1)n2C | – | inactive |
| CCn1c(NCCc2ccc(OC)c(OC)c2)nc2c1c(=O)n(C)c(=O)n2C | – | inactive |
| CCNS(=O)(=O)c1ccc(NC(=O)Nc2cccc(C(F)(F)F)c2)cc1 | – | inactive |
| COc1ccccc1CN1CC2(CCN(S(=O)(=O)c3ccccc3)CC2)C1 | – | inactive |
| CCCn1c(-c2ccc(F)cc2)nc2c(NC3CCN(Cc4ccccc4)C3)nc(C)nc21 (stereo not given) | – | inactive |
| O=C(c1ccco1)N1CCC[C@@]2(CCN(Cc3nccs3)C2)C1 | – | inactive |
| COc1cccc(-n2c(SCC(=O)NC3CCCCC3)nc3n[nH]c(C)c3c2=N)c1 | – | inactive |
| CCOc1cc(C(=O)N2CCc3cc(OC)c(OC)cc3C2)ccc1OC(F)F | – | inactive |
| COC(=O)c1oc2ccc(Br)cc2c1NC(C)=O | – | inactive |
| Cc1ccc(-c2ccc(=O)n(CC(=O)NCCCN3CCCCC3)n2)cc1 | – | inactive |
